# Sampled rows, rich in hits. Any-hit rate of the full collection: about 7.9%.
# KB-V1 cytotox: qHTS assay for MDR1-selective chemotherapeutics: Primary screen using the drug-selected MDR subline cells KB-V1 | actives 3.4% (n = 400,000) | KB-V1 MDR cells viability, CellTiter-Glo, 72 h | Potency, µM (highest dose often 46.1 µM), actives largely listed as cytotoxic | AID 1347076, 2019; further: on the % scale 0 is the no-effect control and ±100 the full control effect; nearly all actives have a fitted effect of over 60% in size
#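 Following 72 h at 37 degrees C with compound, KB-V1 cell viability was read by CellTiter-Glo luminescence, medium being phenol-red-free DMEM plus 10% FBS; concentration-response parameters came from normalized, curve-fitted qHTS data.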
# SW480 rerep: A quantitative high throughput screen for small molecules that induce DNA re-replication in SW480 colon adenocarcinoma cells. SW480 DNA re-replication, Hoechst DNA content imaging, 48 h. Potency, µM (series often up to 46.1 µM), inactives show top-dose re-replication activation, most hits filed as activators. actives 1.8% (n = 340,000); further: % of control where 0% means no effect; nearly all actives have a fitted effect of over 55% in size
#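 Cells (250 per well) received 23 nL compound or DMSO by pin tool and were kept 48 hr at 37 C, 5% CO2. Nuclei were then stained with Hoechst for 40 min and scanned for DNA content.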
# KB-3-1 tox: qHTS assay for MDR1-selective chemotherapeutics: Primary screen using the parental adenocarcinoma cell KB-3-1 | KB-3-1 viability, CellTiter-Glo ATP luminescence, 72 h | Potency, µM (highest dose often 46.1 µM), actives largely listed as cytotoxic | actives 1.4% (n = 400,000); further: on the % scale 0 is the no-effect control and ±100 the full control effect; nearly all actives have a fitted effect of over 60% in size
#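 72 h, 37 °C compound treatment of KB-3-1 parental cells; CellTiter-Glo added, 10 min, luminescence read. Data corrected against DMSO-only plates and normalized before curve fitting.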
# MCF10A rerep: A quantitative high throughput screen for small molecules that induce DNA re-replication in MCF 10a normal breast cells; Potency, µM (top dose mostly 46.1 µM), for inactives: at the highest dose activity, positive = re-replication, hits mostly activators; actives 2.9% (n = 350,000); AID 624296, 2012; MCF 10A DNA re-replication, Hoechst nuclear intensity, 48 h; further: % of control where 0% means no effect; nearly all actives have a fitted effect of over 50% in size
# HT1080 IDH1KD tx: qHTS for induction of synthetic lethality in tumor cells producing 2HG: qHTS for the HT-1080-IDH1KD cell line; HT-1080 IDH1 knockdown viability, ATP luminescence, 48 h; Potency, µM (doses to about 46.1 µM), for inactives: at the highest dose activity, negative = toxicity, hits mostly cytotoxic; actives 2% (n = 360,000); AID 686971, 2013;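 further: 0% = DMSO wells and -100% = cell-free medium wells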
#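 Assay cells: HT-1080 with IDH1 knockdown, 750 per well, RPMI/5% FBS. Exposure: 48 h at 37 °C following 2 h pre-incubation. Read: CellTiter-Glo luminescence; fitted concentration-response, curve class assigned.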
# HT1080NT lethal: qHTS for induction of synthetic lethality in tumor cells producing 2HG: qHTS for the HT-1080-NT fibrosarcoma cell line; HT-1080-NT fibrosarcoma viability, CellTiter-Glo ATP luminescence, 48 h; Potency, µM (titrated, usually from 46.1 µM), without a hit: at the top dose activity, negative = less viability, hits mostly cytotoxic; actives 1.6% (n = 360,000);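 further: NT is the 2HG producing partner of a matched IDH1 knockdown line; 0% = DMSO-treated cells and -100% = media-only wells without cells; nearly all actives have a fitted effect of over 55% in size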
#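 Viability of the 2HG-overproducing fibrosarcoma line after 48 hours of compound exposure at 37 degrees C was determined by luminescence with CellTiter-Glo, and concentration-effect curves were then fitted and categorized.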
# Starred values were filed as active, the others as inactive; i = inactive; ? = inconclusive; nt = not tested or not shown; [ ] = another dose, or the depositor's remark. The call rests on the fitted dose curve; in most records, active means well fitted curve in the direction sought with a large enough effect; inconclusive means small, poorly fitted or top-dose-only effect, or another doubt; inactive means no such curve, though single readings can be large; an effect the other way counts as inactive or inconclusive. Potency means the concentration at half of the fitted maximal effect.
SMILES,KB-V1 cytotox,SW480 rerep,KB-3-1 tox,MCF10A rerep,HT1080 IDH1KD tx,HT1080NT lethal
OCCC1CN(Cc2nc(-c3ccccc3)cs2)CCN1CCc1ccccc1 (stereo unspecified),i,-6.4%,?,2.91µM*,-0.9%,-12.5%
CCOC(=O)C1CCCN(C(=S)NC(=O)c2cc(Br)ccc2Cl)C1 (stereo unspecified),i,16.4µM*,i,6.8%,11.7%,13.5%
COc1cccc(C2C(C#N)=C(N)Oc3cc(N)ccc32)c1OC (stereo unspecified),i,1.3%,i,6.9%,7.0%,9.8%
CCOC(=O)c1cc(C)n(CCc2ccccc2)c1C,i,-3.1%[9.22 µM],i,15.6%,11.1%,27.0%
CCCCC(=O)NC(NC(=O)CCCC)c1ccc(OCCC)c(OC)c1,i,-0.8%,i,3.6%,1.6%,-3.0%
Oc1ccccc1-c1cc(-c2ccccc2)n[nH]1,i,?,i,-33.0%,0.9%,5.1%
COc1ccc(N2CCN(C(=O)CC34CC5CC(CC(C5)C3)C4)CC2)c([N+](=O)[O-])c1,18.4µM*,4.0%,?,?,9.3%,10.2%
CC(C)CCNC(=O)c1ccc2c(SCC(=O)O)c3c(nc2c1)CCCC3,?,-7.4%,i,3.4%,-7.9%,-3.9%
C/C(=N\NC(=S)Nc1cc(S(=O)(=O)N2CCOCC2)ccc1Cl)c1ccccc1F,3.66µM*,?,?,?,?,-17.4%
O=C(CN1C(=O)c2ccc([N+](=O)[O-])cc2C1=O)NC1CCCCCC1,i,?,i,-3.6%,-0.8%,2.3%
CC(=O)N/C(=C/c1ccccc1)C(=O)NCCO,i,1.8%,i,-1.3%,2.5%,8.3%
CCNc1ccc(Br)cc(C(=O)/C=C/c2ccc(Cl)cc2Cl)c1=O,18.4µM*,?,?,20.6µM*,?,?
Cc1nnc(-c2cccc(Br)c2)c2cn(-c3ccccc3Cl)nc12,?,-13.6%,?,14.2%,-0.9%,4.2%
CC(C)c1ccc(NC(=S)NC2CCN(Cc3ccccc3)CC2)cc1,20.6µM*,?,?,28.4%,?,?
Cc1cccc(C(=O)N(Cc2cccs2)C2CCS(=O)(=O)C2)c1 (stereo unspecified),i,-14.0%,i,2.5%,8.4%,-1.8%
O=C(Nc1ccc2c(c1)OCCO2)c1cccc(S(=O)(=O)N2CCCCC2)c1,16.4µM*,-0.2%,i,?,-11.3%,-2.8%
N#CC(C#N)=NNc1ccc2cn[nH]c2c1,i,nt,i,nt,20.6µM*,20.6µM*
CC(C)(C)c1ccc(NC(=O)NC2CCCc3ccccc32)cc1 (stereo unspecified),20.6µM*,?,?,?,?,?
Cc1cc(C)nc(Nc2nc(C(N)Cc3ccc(Cl)cc3)cs2)n1 (stereo unspecified),?,nt,i,nt,14.6µM*,20.6µM*
CN(C)c1ccc(C2NC(=O)c3ccccc3N2)cc1 (stereo unspecified),13µM*,?,?,?,-22.6%,-21.8%
CCOC(=O)CSC1=C(C#N)C(c2ccc(C)s2)CC(=O)N1 (stereo unspecified),1.84µM*,4.7%,5.17µM*,?,1.78µM*,0.708µM*
